{"source": "PubChem BioAssay", "note": "Active and inactive are the calls of the source.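 The calls were made as follows: active = mean z-score across replicates of 1.96 or higher in either the MELAS or the Rieske mutant cell line; inactive = the rest.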"}
{"assay": "survival rescue of mitochondrial mutant cells in low glucose, primary screen, MELAS cybrids, Rieske KO mouse fibroblasts, CellTiter-Glo (AID 1508586);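 also: test concentration not given here; z relative to plate mean and SD of compound and empty wells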", "settings": "MELAS cybrid survival, CellTiter-Glo 48 h, stronger effect = higher value"}
{"compound": "Cn1cc(-c2cnn3c(N)c(Br)c(C4CCCNC4)nc23)cn1", "note": "(configuration not stated)", "z-score": "0.0709 (inactive)"}
{"compound": "CNCc1ccc(-c2cc(-c3nc(-c4ccc(S(=O)(=O)C(C)C)cc4)cnc3N)on2)cc1", "z-score": "2.18 (active)"}
{"compound": "Nc1nc(F)nc2c1ncn2C1OC(COP(=O)(O)O)C(O)C1O", "note": "(configuration not stated)", "z-score": "1.34 (inactive)"}
{"compound": "S=C(NCc1ccc2c(c1)OCO2)N1CCN(c2ncnc3c2oc2ccccc23)CC1", "z-score": "-0.551 (inactive)"}
{"compound": "Cc1cccc(CC(=O)N2CCc3c2ccc(-c2cn(C)c4ncnc(N)c24)c3F)n1", "z-score": "-0.412 (inactive)"}
{"compound": "CN1CCN(c2ccc(OC(F)(F)F)c(Nc3ncc4c(n3)-c3c(c(C(N)=O)nn3CCO)CC4)c2)CC1", "z-score": "1.84 (inactive)"}
{"assay": "survival rescue of mitochondrial mutant cells in low glucose, primary screen, MELAS cybrids, Rieske KO mouse fibroblasts, CellTiter-Glo (AID 1508586);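 also: test concentration not given here; z relative to plate mean and SD of compound and empty wells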", "settings": "Rieske KO mouse fibroblast survival, CellTiter-Glo 72 h"}
{"compound": "Cn1cc(-c2cnn3c(N)c(Br)c(C4CCCNC4)nc23)cn1", "note": "(configuration not stated)", "z-score": -0.322}
{"compound": "CNCc1ccc(-c2cc(-c3nc(-c4ccc(S(=O)(=O)C(C)C)cc4)cnc3N)on2)cc1", "z-score": -0.548}
{"compound": "Nc1nc(F)nc2c1ncn2C1OC(COP(=O)(O)O)C(O)C1O", "note": "(configuration not stated)", "z-score": 0.326}
{"compound": "S=C(NCc1ccc2c(c1)OCO2)N1CCN(c2ncnc3c2oc2ccccc23)CC1", "z-score": 0.864}
{"compound": "Cc1cccc(CC(=O)N2CCc3c2ccc(-c2cn(C)c4ncnc(N)c24)c3F)n1", "z-score": -0.298}
{"compound": "CN1CCN(c2ccc(OC(F)(F)F)c(Nc3ncc4c(n3)-c3c(c(C(N)=O)nn3CCO)CC4)c2)CC1", "z-score": -0.694}
